This note sets out measurements from PubChem BioAssay AID1813 (Broad Institute, 2009).

“And” between values parts separate entries of the source, which are not always exact repeats. Equal entries are not always repeated. Among all 300,000 compounds or so, about 2,500 (0.83%) were called active. No stated cut-off is given here; in the data, active means inhibition above about 60%; inconclusive means no clear call, values can overlap the other calls; inactive means below that. Many of the other results were omitted from the sample, so actives are more common in it than they were.

The nature of the test: 5' untranslated region of α-synuclein, MLPCN primary screen (AID 1813).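 Further: H4 neuroglioblastoma cells stably carrying SNCA 5'UTR luciferase fusion; 0% = DMSO wells and 100% = positive control.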 As to conditions: alpha-synuclein 5'UTR reporter, inhibitor activity; active compounds read high; tested at 7.5 µM.
As usually defined, the inhibition is the drop in the measured response relative to a control, in per cent. Consider `COc1ccc(NC(=O)CN(C)C(=O)Cc2coc3cc(C)c(C)cc23)cc1`, for which the inhibition was 6.29% (inactive).

For the compound `O=C(Cn1c[n+](CC(=O)c2ccc([N+](=O)[O-])cc2)cn1)c1ccc([N+](=O)[O-])cc1`, the inhibition is 1.61% (inactive) and -7.59% (inactive).

Regarding `CN(C)CCCN(C(=O)c1ccc(S(=O)(=O)N2CCCCCC2)cc1)c1nc2cc3c(cc2s1)OCCO3`, the inhibition was -27.7% (inactive).

For `COc1ccc2c(c1)cc1n2CCN=C1NN`, the inhibition is -27.8% (inactive).

As for `C/C(=N\NC(=O)CC(C)C)c1c(C(F)(F)F)[nH]n(-c2nc3ccccc3s2)c1=O`, the inhibition was -51.5% (inactive).

On to `COc1ccc(-c2oc3ncn(Cc4ccco4)c(=N)c3c2-c2ccc(OC)cc2)cc1`, for which the inhibition was 36% (inactive).

For `CC1CCCCN1S(=O)(=O)c1ccc(C(=O)Nc2nnc(-c3cccs3)o2)cc1` (centres undefined), the inhibition was 89.9% (active).

In the case of `Cc1cc(NC(=O)CN2CCCC(C)C2)n(-c2nc3ccccc3s2)n1` (centres undefined), the inhibition was 27.7% (inactive).

`Cc1cc(NC(=O)C(C)N2C(=O)c3ccccc3S2(=O)=O)no1` (centres undefined): the inhibition was -18.2% (inactive).

In the case of `C/C(=N\NC(=O)Cc1ccc(Cl)cc1)c1ccccn1`, the inhibition was 85.6% (active).

For the compound `CC(=O)Nc1ccc(S(=O)(=O)NC2Cc3ccccc3C2)cc1`, the inhibition is -6.02% (inactive).

As for `O=C(CCN1C(=O)c2ccncc2C1=O)Nc1cc(F)ccc1F`, the inhibition was 10.3% (inactive).

For `CNC[C@H](CC1CCCCC1)NC[C@H](NCCC1CCCC1)[C@H](C)O`, the inhibition was -34.1% (inactive).

Take `CCOC(=O)c1c(C)[nH]c2c1-c1ccccc1C(=O)C2=O`: the inhibition was 99.5% (active).

Turning to `O=C(CN1CCN(c2ccccn2)CC1)N1CCc2ccccc21`, the inhibition is -26.8% (inactive).

As to `CCOC(=O)C(C)n1cnc2c(nnn2-c2cccc(OC)c2)c1=O` (centres undefined), the inhibition was -35.8% (inactive).

For the compound `N#Cc1cnn2cc(CCN3CCOCC3)c(-c3ccc(F)cc3)nc12`, the inhibition was 17% (inactive).

For the compound `CC(C)S(=O)(=O)c1csc(NC(=O)Nc2ccc(Cl)cc2)c1Cl`, the inhibition was -49.4% (inactive).

With `O=C1CCCN2N=C(SCC(=O)Nc3ccc(Br)cc3)SC2=N1`, the inhibition was 10.7% (inactive).

For `CCOc1cccc(/C=C/c2ccc3ccccc3n2)c1OC(C)=O`, the inhibition was 49.2% (inactive).

In the case of `CN1CN(C)c2ccc([N+](=O)[O-])c3cccc1c23`, the inhibition was 35.2% (inactive).

For the compound `COc1ccc(C/C(C)=N/NC(=O)c2ccncc2)cc1`, the inhibition was 6.51% (inactive).

`COc1cc(OC)cc(C(=O)NC2CCN(C(=O)N3c4ccccc4Sc4ccccc43)CC2)c1`: the inhibition was 47.3% (inactive).

As to `Oc1cccc(/C=N/Nc2ccc(Cl)nn2)c1O`, the inhibition is -6.82% (inactive).

With `CC(=O)Nc1ccc(N2C(=O)C3C4CC(=O)C(c5ccccc54)C3C2=O)cc1` (centres undefined), the inhibition was 17.3% (inactive).

With `Cc1cc(C(F)F)nn1CC(=O)NC1CCCCCC1`, the inhibition was -7.74% (inactive).

Regarding `COC(=O)C1=C(C)NC(=O)CC1c1ccccc1OC` (centres undefined), the inhibition was 2.02% (inactive).

Consider `Cc1ccc(-c2cc(=O)c3ccc(Cl)cc3[nH]2)cc1`, for which the inhibition is -19.2% (inactive).

On to `Cc1nc(N2CCCCC2)sc1C=O`, for which the inhibition is 10.9% (inactive).

As to `Cc1cccn2c(=O)c3cc(C(=O)NCC4CCCO4)c(=N)n(Cc4ccc(F)cc4)c3nc12` (centres undefined), the inhibition is 9.52% (inactive).

As for `CCCOC1CCCN(C(=O)c2cc(COc3cncc(Cl)c3)on2)C1` (centres undefined), the inhibition is -219% (inactive).

As for `O=C(CN1C(=O)c2ccccc2S1(=O)=O)N1CCc2ccccc21`, the inhibition is 93.5% (active).

`O=C(CN1C(=O)C2C3C=CC(C3)C2C1=O)Nc1nc(-c2ccccn2)cs1` (centres undefined): the inhibition was 82.4% (active).

Take `CCC(C)(C)c1ccc(Oc2ccc(NC(=O)COC(=O)C3=COCCO3)cc2)cc1`: the inhibition was 90.6% (active).

In the case of `CCOC(=O)c1ccccc1C(=O)N1CCOCCOCCOCC1`, the inhibition was 7.43% (inactive).

Consider `O=C(C1CCCO1)N1CCC(c2nc3ccccc3[nH]2)CC1` (centres undefined), for which the inhibition is -15.4% (inactive).

Turning to `CCn1c(-c2cccnc2Cl)nc2cc(C)c(C)cc21`, the inhibition is 24.4% (inactive).

As to `COc1ccc2c(c1)CCc1cn3ncc(C#N)c3nc1-2`, the inhibition is 68.1% (active).

As to `CC(CNS(=O)(=O)c1ccc(Br)cc1)CN(C)C` (centres undefined), the inhibition was 22% (inactive).

On to `O=c1cc(-c2ccccc2)[nH]c2cc(F)ccc12`, for which the inhibition is 93.3% (active).

Turning to `COc1ccc(NC(=O)C(C)SCc2ccccc2)cc1` (centres undefined), the inhibition is -18.2% (inactive).

Turning to `CCCC1=Nc2cc(C(=O)NCCN3CCCC3)ccc2Sc2ccccc21`, the inhibition was -14.6% (inactive).

Turning to `Fc1ccc(-n2c(Cc3ccccc3)nnc2SCc2nc(-c3ccc(Cl)cc3)no2)cc1`, the inhibition was -3.62% (inactive).

Consider `CCOc1cc(/C=C2\SC(N3CCCC(C)C3)=NC2=O)ccc1O` (centres undefined), for which the inhibition was -40.1% (inactive).

For the compound `COc1cccc(/C=C2\C=C(c3ccc(C)cc3)OC2=O)c1OC(C)=O`, the inhibition is -65.8% (inactive).

Regarding `CNC(=O)C(=O)N/N=C/c1ccccn1`, the inhibition is 10.9% (inactive).

Take `COc1ccc(CCNC(=O)CN(C)S(=O)(=O)c2ccc3nc(C)sc3c2)cc1OC`: the inhibition was -0.864% (inactive).

In the case of `Cc1cc(OC(=O)c2ccc(OC(C)C)cc2)c([N+](=O)[O-])c(=O)[nH]1`, the inhibition was -3.29% (inactive).

Regarding `Cc1oc2nc(SCC(=O)Nc3ccc(S(N)(=O)=O)cc3)nc(NC(=O)c3ccccc3)c2c1C`, the inhibition is -1.45% (inactive).

Take `CCCCCN(C(=O)NC(=O)Nc1ccccc1C)S(C)(=O)=O`: the inhibition was -36.2% (inactive).

On to `COc1ccccc1Cn1c(=S)[nH]c2cc(C(=O)N3CCN(C)CC3)ccc2c1=O`, for which the inhibition was 30.1% (inactive).

For the compound `O=c1c([N+](=O)[O-])cc(C(F)(F)F)cn1Cc1cccc(Cl)c1`, the inhibition was 17.2% (inactive).

For the compound `COc1ccc(-c2cn(-c3ccc(OC)cc3)c(=S)[nH]2)cc1`, the inhibition is -129% (inactive).

`Cc1cc(C)n(-c2ccc(C(=O)O)cc2[N+](=O)[O-])n1`: the inhibition was -5.9% (inactive).

For the compound `COc1cc(N=Cc2c(O)[nH]c3ccccc23)cc(OC)c1OC`, the inhibition is 81% (active).

Regarding `C/C(=N\NC(=O)c1ccccc1F)c1ccccn1`, the inhibition was 83% (active).

In the case of `COC(=O)C(C)n1cnc2c(nnn2-c2cccc(Cl)c2)c1=O` (centres undefined), the inhibition was -6.77% (inactive).

As for `COc1ccc(/C=C/c2noc(-c3ccccc3OC(C)=O)n2)cc1`, the inhibition is -34.8% (inactive).

For `CN1CCCC(OC(=O)COc2ccc(Br)cc2)C1` (centres undefined), the inhibition was 4.45% (inactive).
